# In paper PMC7862700, “An all-to-all approach to the identification of sequence-specific readers for epigenetic DNA modifications on cytosine”:
# Experiments:
# Assay in all cases: DAPPL (digital affinity profiling via proximity ligation, sequencing); 10 mM Tris-HCl pH 7.5, 50 mM NaCl, 1 mM DTT, 4% glycerol, room temperature, 30 min; GST-TFs on glutathione beads, 16-mer random dsDNA library, 0.1% formaldehyde crosslink after washing; high values mean tight binding
# FEV = biological target: T1, FEV (Homo sapiens, UniProt Q99581 1-238); settings: protein: recombinant; tags: N-terminal GST; dsDNA, one strand shown
# T1 sequence: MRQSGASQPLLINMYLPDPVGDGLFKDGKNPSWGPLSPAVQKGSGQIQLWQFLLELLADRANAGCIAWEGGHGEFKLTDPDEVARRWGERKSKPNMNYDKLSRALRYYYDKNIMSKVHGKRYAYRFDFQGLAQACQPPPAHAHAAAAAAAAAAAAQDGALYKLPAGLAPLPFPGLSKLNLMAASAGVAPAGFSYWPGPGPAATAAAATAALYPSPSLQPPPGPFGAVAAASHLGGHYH
# Summary of the method: (§1)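 Human transcription factors were made in yeast as GST fusions, captured on glutathione beads and barcoded with DNA. With a tag-only sample included, the pool was incubated with 200 nmole of a random double-stranded 16-mer DNA library in Tris/NaCl/DTT/glycerol buffer at room temperature for 30 min, then crosslinked with 0.1% formaldehyde after washing, ligated by proximity, amplified and sequenced. For binding signal, each hexamer's read frequency for a factor is divided by its frequency for the tag-only sample.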
# ETV5 = ETV5 (Homo sapiens, UniProt P41161 1-510); settings: protein: recombinant; tags: N-terminal GST; dsDNA, one strand shown
# Summary of the method: as §1
# HSF1 = HSF1 (Homo sapiens, UniProt Q00613 1-529); settings: protein: recombinant; tags: N-terminal GST; chain copies: 3; dsDNA, one strand shown
# Summary of the method: as §1
# SPIC = biological target: T2, SPIC (Homo sapiens, UniProt Q8N5J4 1-248); settings: protein: recombinant; tags: N-terminal GST; dsDNA, one strand shown
# T2 sequence: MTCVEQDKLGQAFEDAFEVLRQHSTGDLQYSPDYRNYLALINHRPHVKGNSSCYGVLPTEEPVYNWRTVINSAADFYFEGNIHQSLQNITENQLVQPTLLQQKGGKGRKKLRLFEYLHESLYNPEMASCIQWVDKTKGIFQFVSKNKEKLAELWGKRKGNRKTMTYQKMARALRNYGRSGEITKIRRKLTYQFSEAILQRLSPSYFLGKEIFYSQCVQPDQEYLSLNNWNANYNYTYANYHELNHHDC
# Summary of the method: as §1
# ELF4 = ELF4 (Homo sapiens, UniProt Q99607 1-663); settings: protein: recombinant; tags: N-terminal GST; dsDNA, one strand shown
# Summary of the method: as §1
# ELK4 = biological target: T3, ELK4 (Homo sapiens, UniProt P28324-2 1-405); settings: protein: recombinant; tags: N-terminal GST; dsDNA, one strand shown
# T3 sequence: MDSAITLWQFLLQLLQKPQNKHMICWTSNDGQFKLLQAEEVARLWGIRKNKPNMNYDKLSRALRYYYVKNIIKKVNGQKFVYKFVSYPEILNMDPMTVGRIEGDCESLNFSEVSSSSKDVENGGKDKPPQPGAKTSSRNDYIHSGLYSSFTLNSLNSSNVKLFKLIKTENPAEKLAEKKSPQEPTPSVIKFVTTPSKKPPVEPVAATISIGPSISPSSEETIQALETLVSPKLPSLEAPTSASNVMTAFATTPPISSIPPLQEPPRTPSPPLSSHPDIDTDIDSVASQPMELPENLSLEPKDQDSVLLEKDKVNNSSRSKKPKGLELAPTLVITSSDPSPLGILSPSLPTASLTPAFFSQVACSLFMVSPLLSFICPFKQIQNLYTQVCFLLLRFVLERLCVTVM
# Summary of the method: as §1
# ETV2 = biological target: T4, ETV2 (Homo sapiens, UniProt O00321 1-342); settings: protein: recombinant; tags: N-terminal GST; dsDNA, one strand shown
# T4 sequence: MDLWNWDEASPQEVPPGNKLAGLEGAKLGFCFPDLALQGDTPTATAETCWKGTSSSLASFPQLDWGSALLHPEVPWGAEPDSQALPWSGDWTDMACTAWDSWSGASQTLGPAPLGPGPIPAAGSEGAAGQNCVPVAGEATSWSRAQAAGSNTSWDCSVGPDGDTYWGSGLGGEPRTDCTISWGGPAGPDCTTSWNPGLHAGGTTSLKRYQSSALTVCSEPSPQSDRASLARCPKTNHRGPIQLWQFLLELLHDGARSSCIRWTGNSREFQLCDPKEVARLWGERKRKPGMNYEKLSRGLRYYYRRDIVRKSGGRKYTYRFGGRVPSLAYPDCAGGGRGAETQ
# Summary of the method: as §1
# ELF3 = biological target: T5, ELF3 (Homo sapiens, UniProt P78545 1-371); settings: protein: recombinant; tags: N-terminal GST; dsDNA, one strand shown
# T5 sequence: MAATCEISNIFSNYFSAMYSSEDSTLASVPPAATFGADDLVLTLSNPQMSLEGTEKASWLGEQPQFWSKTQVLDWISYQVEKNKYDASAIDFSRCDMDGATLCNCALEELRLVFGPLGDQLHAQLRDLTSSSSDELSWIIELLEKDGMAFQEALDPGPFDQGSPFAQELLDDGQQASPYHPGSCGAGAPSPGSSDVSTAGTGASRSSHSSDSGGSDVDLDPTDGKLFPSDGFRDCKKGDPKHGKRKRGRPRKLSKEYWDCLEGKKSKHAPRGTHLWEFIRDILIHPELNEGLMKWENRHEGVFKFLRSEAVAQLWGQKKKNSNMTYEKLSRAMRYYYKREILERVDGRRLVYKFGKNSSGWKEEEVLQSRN
# Summary of the method: as §1
# CRX = CRX (Homo sapiens, UniProt O43186 1-299); settings: protein: recombinant; tags: N-terminal GST; dsDNA, one strand shown
# Summary of the method: as §1
# ETV1 = ETV1 (Homo sapiens, UniProt P50549 1-477); settings: protein: recombinant; tags: N-terminal GST; dsDNA, one strand shown
# Summary of the method: as §1
# ERF = biological target: T6, ERF (Homo sapiens, UniProt P50548 1-548); settings: protein: recombinant; tags: N-terminal GST; dsDNA, one strand shown
# T6 sequence: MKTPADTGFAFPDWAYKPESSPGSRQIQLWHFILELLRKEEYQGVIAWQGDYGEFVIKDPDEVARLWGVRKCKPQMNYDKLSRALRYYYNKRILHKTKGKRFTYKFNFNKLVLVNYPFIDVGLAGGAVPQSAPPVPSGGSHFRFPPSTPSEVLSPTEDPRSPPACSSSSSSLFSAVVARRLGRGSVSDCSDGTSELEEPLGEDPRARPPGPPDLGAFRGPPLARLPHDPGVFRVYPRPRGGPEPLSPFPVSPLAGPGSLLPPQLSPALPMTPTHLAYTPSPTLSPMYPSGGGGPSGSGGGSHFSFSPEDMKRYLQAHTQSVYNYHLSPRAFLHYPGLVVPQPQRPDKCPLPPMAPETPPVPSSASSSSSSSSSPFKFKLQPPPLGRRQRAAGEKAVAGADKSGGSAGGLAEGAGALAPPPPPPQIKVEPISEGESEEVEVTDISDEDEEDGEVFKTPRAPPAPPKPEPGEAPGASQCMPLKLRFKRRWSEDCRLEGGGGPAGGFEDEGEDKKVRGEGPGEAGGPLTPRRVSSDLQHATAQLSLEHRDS
# Summary of the method: as §1
# ETV3L = biological target: T7, ETV3L (Homo sapiens, UniProt Q6ZN32 1-361); settings: protein: recombinant; tags: N-terminal GST; dsDNA, one strand shown
# T7 sequence: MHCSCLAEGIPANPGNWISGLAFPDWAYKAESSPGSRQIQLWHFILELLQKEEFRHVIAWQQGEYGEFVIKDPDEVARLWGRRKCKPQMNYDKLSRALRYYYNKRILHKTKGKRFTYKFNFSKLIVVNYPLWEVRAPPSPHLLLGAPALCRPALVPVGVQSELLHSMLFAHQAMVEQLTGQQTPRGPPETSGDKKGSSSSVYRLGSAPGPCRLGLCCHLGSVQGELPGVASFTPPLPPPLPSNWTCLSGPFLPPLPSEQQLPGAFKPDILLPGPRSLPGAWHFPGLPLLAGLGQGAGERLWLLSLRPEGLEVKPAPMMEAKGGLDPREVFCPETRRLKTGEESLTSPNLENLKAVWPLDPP
# Summary of the method: as §1
# ETS2 = biological target: T8, ETS2 (Homo sapiens, UniProt P15036 1-469); settings: protein: recombinant; tags: N-terminal GST; dsDNA, one strand shown
# T8 sequence: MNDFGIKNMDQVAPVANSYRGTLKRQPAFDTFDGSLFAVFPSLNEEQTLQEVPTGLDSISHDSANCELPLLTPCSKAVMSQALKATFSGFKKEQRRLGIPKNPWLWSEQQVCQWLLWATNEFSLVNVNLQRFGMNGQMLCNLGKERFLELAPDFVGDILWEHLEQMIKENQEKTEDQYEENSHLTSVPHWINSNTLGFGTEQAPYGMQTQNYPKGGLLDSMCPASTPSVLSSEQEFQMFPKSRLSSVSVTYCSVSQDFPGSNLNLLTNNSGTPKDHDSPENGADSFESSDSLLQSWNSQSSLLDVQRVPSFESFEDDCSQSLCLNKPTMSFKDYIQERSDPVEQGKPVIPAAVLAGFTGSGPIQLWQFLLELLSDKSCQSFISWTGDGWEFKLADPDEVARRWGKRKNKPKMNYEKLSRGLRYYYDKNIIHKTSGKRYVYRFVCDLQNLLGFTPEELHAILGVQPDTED
# Summary of the method: as §1
# SPDEF = biological target: T9, SPDEF (Homo sapiens, UniProt O95238 1-335); settings: protein: recombinant; tags: N-terminal GST; dsDNA, one strand shown
# T9 sequence: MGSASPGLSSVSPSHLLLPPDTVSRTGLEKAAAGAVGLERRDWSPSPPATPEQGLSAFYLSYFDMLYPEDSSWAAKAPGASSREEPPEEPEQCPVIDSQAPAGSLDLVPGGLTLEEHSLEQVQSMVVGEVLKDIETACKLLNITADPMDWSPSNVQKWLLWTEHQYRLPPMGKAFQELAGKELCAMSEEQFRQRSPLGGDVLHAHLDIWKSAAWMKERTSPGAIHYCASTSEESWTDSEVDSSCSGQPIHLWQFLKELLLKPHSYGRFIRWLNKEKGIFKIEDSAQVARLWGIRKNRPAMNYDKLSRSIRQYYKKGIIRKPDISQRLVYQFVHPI
# Summary of the method: as §1
# ETV7 = biological target: T10, ETV7 (Homo sapiens, UniProt Q9Y603 1-341); settings: protein: recombinant; tags: N-terminal GST; dsDNA, one strand shown
# T10 sequence: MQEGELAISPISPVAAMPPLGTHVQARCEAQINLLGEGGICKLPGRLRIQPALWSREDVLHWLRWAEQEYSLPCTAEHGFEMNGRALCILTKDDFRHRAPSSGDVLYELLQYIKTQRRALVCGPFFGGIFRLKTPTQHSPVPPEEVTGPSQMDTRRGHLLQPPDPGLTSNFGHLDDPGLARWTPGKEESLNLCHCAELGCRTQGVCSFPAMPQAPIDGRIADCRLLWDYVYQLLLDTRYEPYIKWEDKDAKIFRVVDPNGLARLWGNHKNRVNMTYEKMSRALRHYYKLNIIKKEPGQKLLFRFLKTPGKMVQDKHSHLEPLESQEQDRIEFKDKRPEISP
# Summary of the method: as §1
# ELF5 = biological target: T11, ELF5 (Homo sapiens, UniProt Q9UKW6-2 1-255); settings: protein: recombinant; tags: N-terminal GST; dsDNA, one strand shown
# T11 sequence: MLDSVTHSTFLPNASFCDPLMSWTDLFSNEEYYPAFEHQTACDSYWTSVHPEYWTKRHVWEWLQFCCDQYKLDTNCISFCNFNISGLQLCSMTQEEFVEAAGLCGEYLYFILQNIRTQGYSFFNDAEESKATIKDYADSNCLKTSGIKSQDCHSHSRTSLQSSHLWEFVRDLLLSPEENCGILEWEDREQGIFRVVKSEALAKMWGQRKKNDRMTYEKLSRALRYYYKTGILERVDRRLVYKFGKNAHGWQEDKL
# Summary of the method: as §1
# ETV3 = biological target: T12, ETV3 (Homo sapiens, UniProt P41162-2 1-143); settings: protein: recombinant; tags: N-terminal GST; dsDNA, one strand shown
# T12 sequence: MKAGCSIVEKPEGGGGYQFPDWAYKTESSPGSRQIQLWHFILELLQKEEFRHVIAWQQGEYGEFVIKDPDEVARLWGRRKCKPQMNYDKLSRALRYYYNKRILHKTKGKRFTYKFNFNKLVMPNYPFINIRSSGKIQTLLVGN
# Summary of the method: as §1
# ETV6 = ETV6 (Homo sapiens, UniProt P41212 1-452); settings: protein: recombinant; tags: N-terminal GST; dsDNA, one strand shown
# Summary of the method: as §1
# ETV1, sequence (P50549 whole entry): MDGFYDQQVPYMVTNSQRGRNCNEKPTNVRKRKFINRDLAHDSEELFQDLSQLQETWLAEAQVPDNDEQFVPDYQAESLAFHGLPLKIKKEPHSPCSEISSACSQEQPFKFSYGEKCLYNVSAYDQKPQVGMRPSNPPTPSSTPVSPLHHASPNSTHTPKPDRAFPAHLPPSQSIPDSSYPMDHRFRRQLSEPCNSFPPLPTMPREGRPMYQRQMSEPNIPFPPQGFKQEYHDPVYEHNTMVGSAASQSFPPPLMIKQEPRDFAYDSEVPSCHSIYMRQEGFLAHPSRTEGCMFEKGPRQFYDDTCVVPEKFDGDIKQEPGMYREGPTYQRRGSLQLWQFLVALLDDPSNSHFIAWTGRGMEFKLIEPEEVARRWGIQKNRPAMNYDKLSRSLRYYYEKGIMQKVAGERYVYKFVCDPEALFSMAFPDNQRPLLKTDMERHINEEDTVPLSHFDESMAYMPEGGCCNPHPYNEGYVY
# HSF1, sequence (Q00613 whole entry): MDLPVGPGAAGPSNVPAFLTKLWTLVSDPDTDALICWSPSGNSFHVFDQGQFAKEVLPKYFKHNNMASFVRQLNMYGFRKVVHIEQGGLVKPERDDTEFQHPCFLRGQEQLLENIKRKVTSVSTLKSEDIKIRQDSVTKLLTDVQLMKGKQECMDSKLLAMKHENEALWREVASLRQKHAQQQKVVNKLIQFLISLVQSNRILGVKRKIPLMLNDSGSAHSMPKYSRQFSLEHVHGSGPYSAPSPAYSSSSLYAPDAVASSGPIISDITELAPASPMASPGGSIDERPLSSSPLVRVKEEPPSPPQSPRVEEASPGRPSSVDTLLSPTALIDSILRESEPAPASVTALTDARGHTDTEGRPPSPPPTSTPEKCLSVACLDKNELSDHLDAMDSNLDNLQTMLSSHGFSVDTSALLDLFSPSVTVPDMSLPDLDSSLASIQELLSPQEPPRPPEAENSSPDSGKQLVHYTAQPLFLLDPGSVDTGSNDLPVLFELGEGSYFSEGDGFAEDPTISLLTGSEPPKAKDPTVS
# ETV6, sequence (P41212 whole entry): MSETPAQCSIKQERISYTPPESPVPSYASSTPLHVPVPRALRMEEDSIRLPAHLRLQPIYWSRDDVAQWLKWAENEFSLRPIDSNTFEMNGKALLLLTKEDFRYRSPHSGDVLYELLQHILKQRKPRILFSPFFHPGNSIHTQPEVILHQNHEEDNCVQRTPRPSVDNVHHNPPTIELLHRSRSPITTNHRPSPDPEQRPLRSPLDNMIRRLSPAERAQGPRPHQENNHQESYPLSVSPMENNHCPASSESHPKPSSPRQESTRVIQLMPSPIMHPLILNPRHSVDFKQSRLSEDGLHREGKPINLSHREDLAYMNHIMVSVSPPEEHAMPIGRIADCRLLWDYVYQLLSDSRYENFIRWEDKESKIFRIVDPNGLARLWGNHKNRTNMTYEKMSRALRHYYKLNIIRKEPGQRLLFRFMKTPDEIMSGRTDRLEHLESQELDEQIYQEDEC
# ELF4, sequence (Q99607 whole entry): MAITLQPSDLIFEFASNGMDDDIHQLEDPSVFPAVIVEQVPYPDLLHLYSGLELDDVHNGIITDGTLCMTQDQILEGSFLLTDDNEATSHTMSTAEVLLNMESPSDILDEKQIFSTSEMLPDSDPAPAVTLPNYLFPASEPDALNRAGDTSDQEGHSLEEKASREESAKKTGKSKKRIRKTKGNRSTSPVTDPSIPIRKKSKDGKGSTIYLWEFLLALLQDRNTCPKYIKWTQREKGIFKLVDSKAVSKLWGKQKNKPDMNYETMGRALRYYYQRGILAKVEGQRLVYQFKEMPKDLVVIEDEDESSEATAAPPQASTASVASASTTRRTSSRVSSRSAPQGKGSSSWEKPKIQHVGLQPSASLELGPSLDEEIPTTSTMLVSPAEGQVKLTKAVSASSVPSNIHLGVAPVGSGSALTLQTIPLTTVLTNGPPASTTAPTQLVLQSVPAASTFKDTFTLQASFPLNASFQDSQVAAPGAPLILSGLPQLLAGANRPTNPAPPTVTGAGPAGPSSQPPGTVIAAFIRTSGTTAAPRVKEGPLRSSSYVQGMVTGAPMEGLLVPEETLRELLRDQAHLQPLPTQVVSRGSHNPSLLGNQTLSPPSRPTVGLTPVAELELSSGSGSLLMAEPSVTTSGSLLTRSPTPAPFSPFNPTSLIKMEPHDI
# CRX, sequence (O43186 whole entry): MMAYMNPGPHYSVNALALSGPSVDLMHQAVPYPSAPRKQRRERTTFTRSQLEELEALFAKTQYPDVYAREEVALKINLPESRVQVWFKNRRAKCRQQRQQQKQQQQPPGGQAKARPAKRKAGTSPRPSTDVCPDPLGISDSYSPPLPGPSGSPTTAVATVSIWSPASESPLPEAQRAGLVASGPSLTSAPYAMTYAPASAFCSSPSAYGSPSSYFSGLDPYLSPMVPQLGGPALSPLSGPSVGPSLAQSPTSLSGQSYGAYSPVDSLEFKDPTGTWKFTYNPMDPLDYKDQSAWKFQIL
# ETV5, sequence (P41161 whole entry): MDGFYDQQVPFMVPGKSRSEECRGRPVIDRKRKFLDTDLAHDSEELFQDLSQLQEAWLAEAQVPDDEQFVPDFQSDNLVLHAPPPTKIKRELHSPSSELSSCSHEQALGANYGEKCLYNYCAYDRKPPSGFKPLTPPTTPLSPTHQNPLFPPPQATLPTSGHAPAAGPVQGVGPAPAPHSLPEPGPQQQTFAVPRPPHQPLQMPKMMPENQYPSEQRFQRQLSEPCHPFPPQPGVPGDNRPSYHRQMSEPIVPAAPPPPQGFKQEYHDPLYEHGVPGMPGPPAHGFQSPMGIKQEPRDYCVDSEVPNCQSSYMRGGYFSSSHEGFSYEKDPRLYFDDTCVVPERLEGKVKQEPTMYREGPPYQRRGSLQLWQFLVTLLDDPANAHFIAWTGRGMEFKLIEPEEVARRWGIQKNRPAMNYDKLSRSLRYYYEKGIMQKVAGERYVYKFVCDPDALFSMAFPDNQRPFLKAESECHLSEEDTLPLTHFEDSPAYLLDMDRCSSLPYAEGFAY
sequence,measurement,setting,value
TCGATC,binding signal,FEV,"1.09 fold enrichment (6-mer frequency, TF over GST control)"
same,binding signal,ETV5,"1.19 fold enrichment (6-mer frequency, TF over GST control)"
same,binding signal,HSF1,"1.54 fold enrichment (6-mer frequency, TF over GST control)"
same,binding signal,SPIC,"1.1 fold enrichment (6-mer frequency, TF over GST control)"
same,binding signal,ELF4,"1.14 fold enrichment (6-mer frequency, TF over GST control)"
same,binding signal,ELK4,"1.15 fold enrichment (6-mer frequency, TF over GST control)"
same,binding signal,ETV2,"1.06 fold enrichment (6-mer frequency, TF over GST control)"
same,binding signal,ELF3,"1.17 fold enrichment (6-mer frequency, TF over GST control)"
same,binding signal,CRX,"1.23 fold enrichment (6-mer frequency, TF over GST control)"
same,binding signal,ETV1,"1.16 fold enrichment (6-mer frequency, TF over GST control)"
same,binding signal,ERF,"1.12 fold enrichment (6-mer frequency, TF over GST control)"
same,binding signal,ETV3L,"1.2 fold enrichment (6-mer frequency, TF over GST control)"
same,binding signal,ETS2,"1.15 fold enrichment (6-mer frequency, TF over GST control)"
same,binding signal,SPDEF,"1.09 fold enrichment (6-mer frequency, TF over GST control)"
same,binding signal,ETV7,"1.17 fold enrichment (6-mer frequency, TF over GST control)"
same,binding signal,ELF5,"1.11 fold enrichment (6-mer frequency, TF over GST control)"
same,binding signal,ETV3,"1.18 fold enrichment (6-mer frequency, TF over GST control)"
same,binding signal,ETV6,"1.11 fold enrichment (6-mer frequency, TF over GST control)"
